Results on 40 compounds are retold here after PubChem BioAssay (Tox21).

Calls of active or inactive are those of the source. Calls follow the shape of the dose curve; as a rule, active = well fitted curve in the direction sought with a large enough effect in the repeat runs; inconclusive = weak or mixed curves; inactive = flat fitted curve, though single readings scatter.
% is scaled to controls: 0 for no effect and ±100 for the full control effect.

The experiment can be described thus: qHTS assay to test for compound auto fluorescence at 460 nm (blue) in HepG2 cell free culture (AID 720685). As to conditions: Cell-free culture medium, blue autofluorescence 405/460 nm; series mostly up to 91.3 µM; fluorescence, % of fluorescent control: at the top concentration. An excerpt:
U.S. Tox21 Program National Center for Advancing Translational Sciences [NCATS] NIH Chemical Genomics Center [NCGC] U.S. Environmental Protection Agency [EPA] National Institutes of Environmental Health Sciences [NIEHS] National Toxicology Program [NTP] U.S. Food and Drug Administration [FDA] Tox21 Assay Overview: Compound auto fluorescence often interferes with screening of the compound library against various biological targets and signaling pathways. Some of these compounds may have fluorophoric properties. Such properties may interfere with the assay outputs resulting in false positives and/or negatives. To decrease such complications and ensure the compound activities are relevant in terms of biological response, the Tox21 10K compound library was screened for auto fluorescence. From the fluorophores used as reporter signals in our screening assays, the auto fluorescence equivalencies of compounds against three fluorophores have been evaluated: Triamterene, Fluorescein and Rose Bengal sodium for blue, green and red fluorescence, respectively. The fluorescence intensities were measured using Excitation/Emission wavelengths at 405/460nm, 485/535nm and 540/590nm for blue, green and red labels, respectively. This assay includes the blue fluorescence data.
Tox21 Assay Protocol Summary: 5 uL of culture medium (MEM containing 10% FBS) per well was dispensed into black wall/clear bottom 1536-well plates using a Multidrop Combi Dispenser (ThermoFisher Scientific, Waltham, MA). After 23 nL compound or DMSO vehicle was transferred into assay plate by a pintool work station (Kalypsys, San Diego, CA), fluorescence intensities in the assay plates were measured by an Envision (PerkinElmer, Shelton, CT) plate reader using three labels for measuring blue, green and red fluorescence at […] 460, 535 and 590nm respectively.
A general note: In qHTS, concentration-response curves come from the screen itself.
As to `COC(C)OC`, the “fluorescence, % of fluorescent control” value is 0.0393% (inactive).
Turning to `O=C(OCCc1ccccc1)c1ccccc1`, the “fluorescence, % of fluorescent control” value is -0.0066% (inactive).
For `CCC(C)(C)CC`, the “fluorescence, % of fluorescent control” value was -0.134% [at 95.7 µM] (inactive).
`COc1ccc(C(=O)Nc2nc3ccccc3c(NCc3ccccc3)c2C#N)cc1`: the “fluorescence, % of fluorescent control” value is 0.393% (inactive).
With `Cc1cccc(C)c1OCC(=O)N[C@@H](Cc1ccccc1)[C@@H](O)C[C@H](Cc1ccccc1)NC(=O)[C@H](C(C)C)N1CCCNC1=O`, the “fluorescence, % of fluorescent control” value was -0.0219% [at 46 µM] (inactive).
With `C=C(C)C(=O)OCCOCC`, the “fluorescence, % of fluorescent control” value is 0.0819% (inactive).
As for `CCCCCCCCCc1ccc(OCCOCCO)cc1`, the call was inactive.
In the case of `C=CC1CC2C=CC1C2` (stereo not given), the “fluorescence, % of fluorescent control” value is -0.037% (inactive).
The same measure, in the same setting: the result for `Cc1cc(N)c2cc(NC(=O)Nc3ccc4nc(C)cc(N)c4c3)ccc2n1` reads 2.54% [at 46 µM] (inactive); that for `Nc1ncn([C@H]2C[C@H](O)[C@@H](CO)O2)c(=O)n1`, 0.0312% [at 46 µM] (inactive); that for `COc1cc(Cl)c(OC)cc1N`, 0.1% (inactive).
On to `O=C(Nc1ccccc1)c1ccccc1O`, for which the “fluorescence, % of fluorescent control” value is 0.059% (inactive).
In the case of `CC1=CC[C@H](C(C)C)C=C1`, the “fluorescence, % of fluorescent control” value was 0.192% (inactive).
In the case of `NC(N)=NCCC[C@H](N)C(=O)O`, the “fluorescence, % of fluorescent control” value is 0.0529% [at 46 µM] (inactive).
Same read-out and setting: as for `O=[N+]([O-])c1ccc2[nH]ncc2c1`, the figure is 0.0004% (inactive); as for `CCCCc1ncc(/C=C(\Cc2cccs2)C(=O)O)n1Cc1ccc(C(=O)O)cc1`, -0.062% [at 46 µM] (inactive); as for `Clc1ccc2c(c1)CCc1cccnc1C2=C1CCNCC1`, 0.17% [at 46 µM] (inactive).
Same read-out and setting: as for `CCC(=O)O[C@]1(C(=O)CCl)[C@@H](C)C[C@H]2[C@@H]3CCC4=CC(=O)C=C[C@]4(C)[C@@]3(F)[C@@H](O)C[C@@]21C`, the figure is -0.0318% [at 46 µM] (inactive); as for `Cn1c(=O)cc(Oc2ccc(F)cc2F)c2cnc(NCC(C)(C)O)nc21`, 0.52% (inactive).
Consider `CCCCO`, for which the compound was called inactive.
For the compound `CCCCCCCN`, the “fluorescence, % of fluorescent control” value is 0.0341% [at 95.7 µM] (inactive).
`O=C(O)c1ccc(-n2nc(-c3ccccc3O)nc2-c2ccccc2O)cc1`: the “fluorescence, % of fluorescent control” value was -0.031% [at 46 µM] (inactive).
On to `CN(C)C(=O)NC1(c2ccccc2)CCN(CC[C@@]2(c3ccc(F)c(F)c3)CN(C(=O)c3ccccc3)CCO2)CC1`, for which the “fluorescence, % of fluorescent control” value is -0.0899% (inactive).
For `COC(C)(C)CCO`, the “fluorescence, % of fluorescent control” value was -0.105% (inactive).
With `c1ccc(CNCCNCc2ccccc2)cc1`, the “fluorescence, % of fluorescent control” value was -0.125% [at 46 µM] (inactive).
As for `COc1ccc(C(=O)N2CCN(CC(=O)N3CCOCC3)CC2)cc1`, the “fluorescence, % of fluorescent control” value was -0.0165% [at 46 µM] (inactive).
Consider `C=C(C)C(=O)OCC`, for which the “fluorescence, % of fluorescent control” value is 0.025% [at 95.7 µM] (inactive).
With `CCCCC1=NC2(CCCC2)C(=O)N1Cc1ccc(-c2ccccc2-c2nn[nH]n2)cc1`, the “fluorescence, % of fluorescent control” value was -0.101% [at 46 µM] (inactive).
The same measure, in the same setting: as for `O=C1CCCCCCCCCCCC(=O)OCCO1`, the figure is 0.026% (inactive); as for `C=CC(=O)OCCOc1ccccc1`, 0.0707% (inactive); as for `CCCCCCCCCOS(=O)(=O)O`, -0.0039% (inactive).
As for `C[N+]1(CC2COC(c3ccccc3)(C3CCCCC3)O2)CCCCC1` (stereo not given), the “fluorescence, % of fluorescent control” value is 0% [at 46 µM] (inactive).
`COc1cc2c(cc1OC)C(C(C(=O)N(CCc1ccc(OC)c(OC)c1OC)CCc1ccc(OC)c(OC)c1OC)c1ccccc1)=NCC2` (stereo not given): the “fluorescence, % of fluorescent control” value is 0.546% [at 46 µM] (inactive).
On to `CC(COCCO)OCCO` (stereo not given), for which the “fluorescence, % of fluorescent control” value was -0.0935% (inactive).
With `OC(CN1CCC(Cc2ccc(F)cc2)CC1)c1ccc(Cl)cc1` (stereo not given), the “fluorescence, % of fluorescent control” value is -0.0129% [at 46 µM] (inactive).
As to `CCO[Si](CCCCl)(OCC)OCC`, the “fluorescence, % of fluorescent control” value is 0.111% (inactive).
Regarding `CN1CCC(N(Cc2cccs2)c2ccccc2)CC1`, the “fluorescence, % of fluorescent control” value is 0.0088% [at 46 µM] (inactive).
`C[C@@H]1C[C@H]2O[C@@]3(O[C@@H]2C(C)(C)O)[C@H](O)[C@@]2(C)[C@@H]4CC[C@H]5C(C)(C)[C@@H](O[C@@H]6OC[C@@H](O)[C@H](O)[C@H]6O)CC[C@@]56C[C@@]46CC[C@]2(C)[C@@H]13`: the “fluorescence, % of fluorescent control” value is -0.239% (inactive).
Same read-out and setting: the result for `CCOC(=O)NCCOc1ccc(Oc2ccccc2)cc1` reads 0.0172% (inactive); that for `CCCCc1nc2cccnc2n1Cc1ccc(-c2ccccc2-c2nnn[nH]2)cc1`, 0.0212% (inactive).
